Assay results from paper PMC9911399, “Two distinct binding modes provide the RNA-binding protein RbFox with extraordinary sequence specificity”.
Residue numbers refer to the chain shown, from its start. In all, about 16,000 sequences were measured (“ka relative to ugcaugu”: median about 0.096, highest 2% from about 0.35 on). The entries come from a sample that favours the highest values as a whole.

T1: RBFOX1 RRM RbFoxmut (Fox-RRM*) (Homo sapiens, UniProt Q9NWB1 109-208, R118D;E147R;N151S;E152T)
T1 sequence: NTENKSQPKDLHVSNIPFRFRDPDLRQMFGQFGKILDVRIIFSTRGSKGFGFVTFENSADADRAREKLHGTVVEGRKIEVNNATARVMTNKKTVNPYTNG

B1: AGUUUUA (DNA:RNA)
RNA: GGGAGACCGGAAUUCAGAUUGUCCAGUUUUAUUAAAUCCCGUCGUAGCCACCA
DNA 1: CAATCTGAATTCCGGTCTCCC
DNA 2: TGGTGGCTACGACGGGATT
B2: UCGAAGU (DNA:RNA)
RNA: GGGAGACCGGAAUUCAGAUUGUCCUCGAAGUUUAAAUCCCGUCGUAGCCACCA
DNA 1: CAATCTGAATTCCGGTCTCCC
DNA 2: TGGTGGCTACGACGGGATT
B3: GUCCUUU (DNA:RNA)
RNA: B1 RNA with A25G, G26U, U27C, U28C, A31U
DNA 1: CAATCTGAATTCCGGTCTCCC
DNA 2: TGGTGGCTACGACGGGATT
B4: CGACCAC (DNA:RNA)
RNA: B1 RNA with A25C, U27A, U28C, U29C, U30A, A31C
DNA 1: CAATCTGAATTCCGGTCTCCC
DNA 2: TGGTGGCTACGACGGGATT
B5: AACACUU (DNA:RNA)
RNA: B1 RNA with G26A, U27C, U28A, U29C, A31U
DNA 1: CAATCTGAATTCCGGTCTCCC
DNA 2: TGGTGGCTACGACGGGATT
B6: ACAACGA (DNA:RNA)
RNA: B2 RNA with U25A, G27A, A29C, U31A
DNA 1: CAATCTGAATTCCGGTCTCCC
DNA 2: TGGTGGCTACGACGGGATT
B7: GGAGGAU (DNA:RNA)
RNA: B1 RNA with A25G, U27A, U28G, U29G, U30A, A31U
DNA 1: CAATCTGAATTCCGGTCTCCC
DNA 2: TGGTGGCTACGACGGGATT
B8: AAUCGAA (DNA:RNA)
RNA: B1 RNA with G26A, U28C, U29G, U30A
DNA 1: CAATCTGAATTCCGGTCTCCC
DNA 2: TGGTGGCTACGACGGGATT
B9: AGCCUUG (DNA:RNA)
RNA: B1 RNA with U27C, U28C, A31G
DNA 1: CAATCTGAATTCCGGTCTCCC
DNA 2: TGGTGGCTACGACGGGATT
B10: AGCAGCC (DNA:RNA)
RNA: B1 RNA with U27C, U28A, U29G, U30C, A31C
DNA 1: CAATCTGAATTCCGGTCTCCC
DNA 2: TGGTGGCTACGACGGGATT
B11: CGCCUUG (DNA:RNA)
RNA: B1 RNA with A25C, U27C, U28C, A31G
DNA 1: CAATCTGAATTCCGGTCTCCC
DNA 2: TGGTGGCTACGACGGGATT
B12: GCCUUGG (DNA:RNA)
RNA: B1 RNA with A25G, G26C, U27C, U30G, A31G
DNA 1: CAATCTGAATTCCGGTCTCCC
DNA 2: TGGTGGCTACGACGGGATT
B13: GCCCGCC (DNA:RNA)
RNA: B2 RNA with U25G, G27C, A28C, A29G, G30C, U31C
DNA 1: CAATCTGAATTCCGGTCTCCC
DNA 2: TGGTGGCTACGACGGGATT
B14: ACCAGCC (DNA:RNA)
RNA: B2 RNA with U25A, G27C, A29G, G30C, U31C
DNA 1: CAATCTGAATTCCGGTCTCCC
DNA 2: TGGTGGCTACGACGGGATT
B15: CGCCGCC (DNA:RNA)
RNA: B1 RNA with A25C, U27C, U28C, U29G, U30C, A31C
DNA 1: CAATCTGAATTCCGGTCTCCC
DNA 2: TGGTGGCTACGACGGGATT
B16: GCCAGCC (DNA:RNA)
RNA: B2 RNA with U25G, G27C, A29G, G30C, U31C
DNA 1: CAATCTGAATTCCGGTCTCCC
DNA 2: TGGTGGCTACGACGGGATT
B17: GUCCGCC (DNA:RNA)
RNA: GGGAGACCGGAAUUCAGAUUGUCCGUCCGCCUUAAAUCCCGUCGUAGCCACCA
DNA 1: CAATCTGAATTCCGGTCTCCC
DNA 2: TGGTGGCTACGACGGGATT
B18: GCUCUGU (DNA:RNA)
RNA: B2 RNA with U25G, G27U, A28C, A29U
DNA 1: CAATCTGAATTCCGGTCTCCC
DNA 2: TGGTGGCTACGACGGGATT
B19: ACCACUU (DNA:RNA)
RNA: B2 RNA with U25A, G27C, A29C, G30U
DNA 1: CAATCTGAATTCCGGTCTCCC
DNA 2: TGGTGGCTACGACGGGATT
B20: GCUCAUC (DNA:RNA)
RNA: B17 RNA with U26C, C27U, G29A, C30U
DNA 1: CAATCTGAATTCCGGTCTCCC
DNA 2: TGGTGGCTACGACGGGATT
B21: UUAAUGA (DNA:RNA)
RNA: B2 RNA with C26U, G27A, A29U, U31A
DNA 1: CAATCTGAATTCCGGTCTCCC
DNA 2: TGGTGGCTACGACGGGATT
B22: CUGGUAA (DNA:RNA)
RNA: B1 RNA with A25C, G26U, U27G, U28G, U30A
DNA 1: CAATCTGAATTCCGGTCTCCC
DNA 2: TGGTGGCTACGACGGGATT
B23: AAGAUCU (DNA:RNA)
RNA: B2 RNA with U25A, C26A, A29U, G30C
DNA 1: CAATCTGAATTCCGGTCTCCC
DNA 2: TGGTGGCTACGACGGGATT
B24: AAAUCAC (DNA:RNA)
RNA: B1 RNA with G26A, U27A, U29C, U30A, A31C
DNA 1: CAATCTGAATTCCGGTCTCCC
DNA 2: TGGTGGCTACGACGGGATT
B25: GCGUUUG (DNA:RNA)
RNA: B1 RNA with A25G, G26C, U27G, A31G
DNA 1: CAATCTGAATTCCGGTCTCCC
DNA 2: TGGTGGCTACGACGGGATT
B26: GUAUGCC (DNA:RNA)
RNA: B17 RNA with C27A, C28U
DNA 1: CAATCTGAATTCCGGTCTCCC
DNA 2: TGGTGGCTACGACGGGATT
B27: GUAUGUC (DNA:RNA)
RNA: B17 RNA with C27A, C28U, C30U
DNA 1: CAATCTGAATTCCGGTCTCCC
DNA 2: TGGTGGCTACGACGGGATT
B28: UUAUGCG (DNA:RNA)
RNA: B17 RNA with G25U, C27A, C28U, C31G
DNA 1: CAATCTGAATTCCGGTCTCCC
DNA 2: TGGTGGCTACGACGGGATT
B29: GCGUCGU (DNA:RNA)
RNA: B2 RNA with U25G, A28U, A29C
DNA 1: CAATCTGAATTCCGGTCTCCC
DNA 2: TGGTGGCTACGACGGGATT
B30: GCGUAUG (DNA:RNA)
RNA: B2 RNA with U25G, A28U, G30U, U31G
DNA 1: CAATCTGAATTCCGGTCTCCC
DNA 2: TGGTGGCTACGACGGGATT
B31: GUAUGCG (DNA:RNA)
RNA: B17 RNA with C27A, C28U, C31G
DNA 1: CAATCTGAATTCCGGTCTCCC
DNA 2: TGGTGGCTACGACGGGATT
B32: GCGUCCG (DNA:RNA)
RNA: B17 RNA with U26C, C27G, C28U, G29C, C31G
DNA 1: CAATCTGAATTCCGGTCTCCC
DNA 2: TGGTGGCTACGACGGGATT
B33: CGCGUCG (DNA:RNA)
RNA: B1 RNA with A25C, U27C, U28G, U30C, A31G
DNA 1: CAATCTGAATTCCGGTCTCCC
DNA 2: TGGTGGCTACGACGGGATT

Molecular target: T1, RBFOX1 RRM RbFoxmut (Fox-RRM*)
Assay: EMSA; HiTS-Eq, 1 nM pool, 10 min; buffer printed only for the single-RNA assays: 10 mM Tris pH 7.5, 150 mM NaCl, 3.4 mM EDTA, 0.001% NP-40, 30 C
Conditions: tags: His6 N-terminal (pET28a); label: 5' 32P
Method in brief: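 Relative association constants, normalised to the cognate motif, were derived by comparing read counts of each RNA species with those of the control reaction. The RNA sequenced was the free fraction, separated by 8% native PAGE after a 10 min equilibration in 50 µL of 1 nM 5′-radiolabelled RNA (7 randomized nucleotides) with increasing concentrations of purified wild-type or mutant RbFox RRM.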

Binder	binding signal
B1	0.101 KA relative to UGCAUGU
B2	0.107 KA relative to UGCAUGU
B3	0.081 KA relative to UGCAUGU
B4	0.0643 KA relative to UGCAUGU
B5	0.0596 KA relative to UGCAUGU
B6	0.0863 KA relative to UGCAUGU
B7	0.0724 KA relative to UGCAUGU
B8	0.081 KA relative to UGCAUGU
B9	0.576 KA relative to UGCAUGU
B10	0.0801 KA relative to UGCAUGU
B11	0.978 KA relative to UGCAUGU
B12	0.501 KA relative to UGCAUGU
B13	0.0938 KA relative to UGCAUGU
B14	0.0795 KA relative to UGCAUGU
B15	0.13 KA relative to UGCAUGU
B16	0.075 KA relative to UGCAUGU
B17	0.105 KA relative to UGCAUGU

Binder	binding signal
B18	0.102 KA relative to UGCAUGU
B19	0.0717 KA relative to UGCAUGU
B20	0.06 KA relative to UGCAUGU
B21	0.0717 KA relative to UGCAUGU
B22	0.121 KA relative to UGCAUGU
B23	0.0643 KA relative to UGCAUGU
B24	0.0617 KA relative to UGCAUGU
B25	0.403 KA relative to UGCAUGU
B26	0.278 KA relative to UGCAUGU
B27	0.334 KA relative to UGCAUGU
B28	0.13 KA relative to UGCAUGU
B29	0.129 KA relative to UGCAUGU
B30	0.876 KA relative to UGCAUGU
B31	0.468 KA relative to UGCAUGU
B32	0.135 KA relative to UGCAUGU
B33	0.101 KA relative to UGCAUGU
